Values joined by “and” are separate entries in the source; they are usually repeats but may differ in a detail not shown here. Identical values can stand only once. Inconclusive results are not listed. Entries that show only a call come without a potency. Active and inactive are the calls of the source. Unless noted, the call rests on the fitted dose curve.
Target: Thyrotropin receptor (Homo sapiens) (UniProt P16473)
Test: qHTS assay to identify small molecule agonists of the thyroid stimulating hormone receptor (TSHR) signaling pathway (AID 1224843); further: nearly all actives have a fitted effect of over 45% in size
Settings: TSHR-HEK293 cells, cAMP HTRF, agonist mode, 30 min; series mostly up to 92.4 µM
Summary of the method: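 Steps: seed 800 TSHR-HEK293 cells per well; add test compound and hold 30 min at ambient temperature; dispense cAMP-d2 then anti-cAMP cryptate; incubate 1 h at ambient; measure fluorescence intensity.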
Potency means the concentration at half of the fitted maximal effect.

Sequence of Thyrotropin receptor (Homo sapiens) (P16473 whole entry, looked up): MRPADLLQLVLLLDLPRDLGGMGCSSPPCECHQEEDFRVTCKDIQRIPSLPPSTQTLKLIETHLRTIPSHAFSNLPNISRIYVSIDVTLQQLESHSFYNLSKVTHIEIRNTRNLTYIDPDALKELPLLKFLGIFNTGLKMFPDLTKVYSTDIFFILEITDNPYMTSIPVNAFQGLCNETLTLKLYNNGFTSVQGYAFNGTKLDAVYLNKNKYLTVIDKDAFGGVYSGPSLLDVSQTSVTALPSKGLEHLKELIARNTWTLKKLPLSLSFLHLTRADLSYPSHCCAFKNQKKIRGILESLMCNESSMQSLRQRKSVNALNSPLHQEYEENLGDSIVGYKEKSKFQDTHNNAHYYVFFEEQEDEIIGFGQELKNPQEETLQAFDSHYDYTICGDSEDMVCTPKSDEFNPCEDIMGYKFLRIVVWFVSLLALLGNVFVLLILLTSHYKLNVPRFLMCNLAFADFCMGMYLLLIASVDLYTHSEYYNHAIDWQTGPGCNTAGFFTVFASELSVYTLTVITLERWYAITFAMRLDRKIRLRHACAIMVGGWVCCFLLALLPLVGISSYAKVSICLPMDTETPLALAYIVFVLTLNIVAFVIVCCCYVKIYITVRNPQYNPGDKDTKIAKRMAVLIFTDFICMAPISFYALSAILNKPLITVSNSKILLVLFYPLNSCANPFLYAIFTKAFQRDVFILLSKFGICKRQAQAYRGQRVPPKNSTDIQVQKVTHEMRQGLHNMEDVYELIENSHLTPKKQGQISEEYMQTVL

Structure (SMILES)	Potency
CC1(C)COCN1	inactive
CCCCOC(=O)C(C)CC (stereo not drawn)	inactive
CO[Si](CCC1CCC2OC2C1)(OC)OC (stereo not drawn)	inactive
Clc1ccc(C(c2ccccc2Cl)C(Cl)Cl)cc1 (stereo not drawn)	12.2 µM (active) and 5.31 µM (active)
CC1=CCC(=O)O1	inactive
CC(C)c1cccc(C(C)C)c1N1C(=O)c2ccc(O)cc2C1=O	inactive
COc1cccc(OC)c1O	inactive
C=C(C)CCCC	inactive
CCOCOCC	inactive
CCO[Si](C)(C)OCC	inactive
CS(C)(=O)=O	inactive
CCCCCCCCCCCCN(CCO)CCO	inactive
CC(C)=CCCC(C)O (stereo not drawn)	inactive
C#CC(O)CCC (stereo not drawn)	inactive
C/C=C/C(=O)C1=C(C)CCCC1(C)C	inactive
CCc1cccc(CC)c1NC(=O)C(=O)O	inactive

Structure (SMILES)	Potency
COc1ccccc1C=O	inactive
CCOC(=O)CN	inactive
Cc1cccc(C)c1NC(=O)CN1CCN(CCCC(c2ccc(F)cc2)c2ccc(F)cc2)CC1	inactive
O=C1OC(OC(=O)c2cccnc2Nc2cccc(C(F)(F)F)c2)c2ccccc21 (stereo not drawn)	inactive
C=CC/C=C/C/C=C/C/C=C/C	inactive
Oc1cc2ccccc2cc1O	inactive
Cc1cccc(N(C)C)c1	inactive
CCCCCCCC/C=C/CCCOC(C)=O	inactive
Cc1cncc(C)c1	inactive
O=CC1CC1	inactive
CCCCOCC	inactive
CCc1cccc(CC)c1N(COC)C(=O)CS(=O)(=O)O	inactive
O=c1cccc[nH]1	inactive
O=C1NCN(c2ccccc2)C12CCN(CCCC(c1ccc(F)cc1)c1ccc(F)cc1)CC2	inactive
CSc1ccc2c(c1)N(CCC1CCCCN1C)c1ccccc1S2 (stereo not drawn)	inactive
CCOC(/C=C(\C)CCC=C(C)C)OCC	inactive

Test system: not listed separately
Test: qHTS assay to identify small molecule agonists of the hypoxia (HIF-1) signaling pathway - cell viability counter screen (AID 1224844); further: nearly all actives have a fitted effect of over 50% in size
Settings: HRE-bla ME-180 viability, CellTiter-Glo luminescence, 17 h; series mostly up to 76.8 µM
Summary of the method: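 ME-180 HRE-bla cells, 2,000/well, 0.5% dialyzed FBS; 5 hr settle, 17 hr compound at 37C/5% CO2; CCF4-AM reporter read first, then CellTiter-Glo luminescence after 30 min RT.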

Structure (SMILES)	Potency
CC1(C)COCN1	inactive
CCCCOC(=O)C(C)CC (stereo not drawn)	inactive
Clc1ccc(C(c2ccccc2Cl)C(Cl)Cl)cc1 (stereo not drawn)	54.9 µM (active)
CC1=CCC(=O)O1	inactive
COc1cccc(OC)c1O	inactive
C=C(C)CCCC	inactive
CCOCOCC	inactive
CCO[Si](C)(C)OCC	inactive
CS(C)(=O)=O	inactive
CC(C)=CCCC(C)O (stereo not drawn)	inactive
C#CC(O)CCC (stereo not drawn)	inactive
CCc1cccc(CC)c1NC(=O)C(=O)O	inactive
COc1ccccc1C=O	inactive
CCOC(=O)CN	inactive
O=C1OC(OC(=O)c2cccnc2Nc2cccc(C(F)(F)F)c2)c2ccccc21 (stereo not drawn)	inactive
CCOC(OCC)C(=O)c1ccccc1	inactive
Oc1cc2ccccc2cc1O	inactive
Cc1cccc(N(C)C)c1	inactive
CCCCCCCC/C=C/CCCOC(C)=O	inactive
Cc1cncc(C)c1	inactive
O=CC1CC1	inactive
CCCCOCC	inactive
CCc1cccc(CC)c1N(COC)C(=O)CS(=O)(=O)O	inactive
CSc1ccc2c(c1)N(CCC1CCCCN1C)c1ccccc1S2 (stereo not drawn)	21.8 µM (active) and 21.3 µM (active)
Cc1cnccn1	inactive

Test system: not listed separately
Test: qHTS assay to identify small molecule agonists of H2AX (AID 1224845; active means well fitted activation curve with a large enough effect in the signal ratio in the repeat runs, not every such curve was filed as active; the % refers to the signal ratio)
Settings: CHO-K1 phospho-H2AX Ser139 HTRF, 3 h; series mostly up to 154 µM
Summary of the method: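 Wild-type CHO-K1 cells, plated overnight, exposed 3hr at 37C to 15 concentrations (0.76% DMSO final). Lysed, then HTRF anti-pH2AX (S139) cryptate and anti-H2AX-d2 antibodies, 24 hr room temperature; 665/620 nm emission read.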

Structure (SMILES)	Potency
CC1(C)COCN1	inactive
CCCCOC(=O)C(C)CC (stereo not drawn)	inactive
Clc1ccc(C(c2ccccc2Cl)C(Cl)Cl)cc1 (stereo not drawn)	113 µM (active)
CC1=CCC(=O)O1	inactive
C=C(C)CCCC	inactive
CCOCOCC	inactive
CCCC(=O)OCC(COC(=O)CCC)OC(=O)CCC	inactive
CCO[Si](C)(C)OCC	inactive
CC(C)=CCCC(C)O (stereo not drawn)	inactive
C#CC(O)CCC (stereo not drawn)	inactive
CCc1cccc(CC)c1NC(=O)C(=O)O	inactive
CCCCCCCC/C=C/CCCOC(C)=O	inactive
CCc1cccc(CC)c1N(COC)C(=O)CS(=O)(=O)O	inactive
O=c1cccc[nH]1	inactive
Cc1cnccn1	inactive
CCOC(/C=C(\C)CCC=C(C)C)OCC	inactive

From PubChem BioAssay (Tox21)
